Reference: the supplement of paper PMC12819154, “High-throughput peptide-centric local stability assay extends protein–ligand identification to membrane proteins, tissues and bacteria” (Nature Structural & Molecular Biology, 2025)

What follows are targets tested with Nc1ncnc2c1ncn2[C@@H]1O[C@H](COP(=O)(O)OP(=O)(O)OP(=O)(O)O)[C@@H](O)[C@H]1O [adenosine 5'-triphosphate] (assay: log2 fold change of tryptic peptide abundance, ligand vs vehicle (limited proteolysis) (log2 ratio); higher = more trypsin-susceptible (destabilized)). Conditions: ligand concentration: 5 mM; sample: E. coli desalted lysate; replicate design: treated before aliquoting.
Procedure: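 HT-PELSA: desalted E. coli K-12 BW25113 lysate (with 12 mM MgCl2) incubated with 5 mM ATP (pH 7) or water for 30 min at 25 C, then a 4 min trypsin pulse at 22 C. Peptides were quantified by DIA-MS (4 replicates). Value is the peptide log2 fold change (treated/control); negative = stabilized. Scale: negative = ligand-stabilized region.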
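Also: lysate desalted by size exclusion to strip endogenous ATP, peptide intensities built from DIA-NN precursor signals, and peptides missing any value discarded before comparison.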

Sequence of UniProt P06989 (P06989 whole entry): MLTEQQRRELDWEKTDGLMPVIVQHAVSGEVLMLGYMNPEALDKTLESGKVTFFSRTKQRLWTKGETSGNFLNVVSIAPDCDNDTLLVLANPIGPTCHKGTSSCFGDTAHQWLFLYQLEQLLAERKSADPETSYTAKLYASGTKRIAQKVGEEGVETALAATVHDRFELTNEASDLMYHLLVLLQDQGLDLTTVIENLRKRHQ
Sequence of UniProt P0AAT4 (P0AAT4 whole entry): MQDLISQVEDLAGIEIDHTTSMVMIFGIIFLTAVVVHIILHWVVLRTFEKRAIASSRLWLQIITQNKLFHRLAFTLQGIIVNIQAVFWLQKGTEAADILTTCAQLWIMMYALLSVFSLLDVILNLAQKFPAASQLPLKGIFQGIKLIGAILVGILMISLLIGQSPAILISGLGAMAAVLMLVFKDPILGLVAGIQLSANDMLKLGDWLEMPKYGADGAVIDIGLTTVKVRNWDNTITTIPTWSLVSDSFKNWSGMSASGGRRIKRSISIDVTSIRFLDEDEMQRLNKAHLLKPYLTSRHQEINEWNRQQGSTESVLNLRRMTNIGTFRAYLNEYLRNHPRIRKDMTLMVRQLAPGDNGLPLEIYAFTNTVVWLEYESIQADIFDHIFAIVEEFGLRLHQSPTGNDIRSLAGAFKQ
Sequence of UniProt P21866 (P21866 whole entry): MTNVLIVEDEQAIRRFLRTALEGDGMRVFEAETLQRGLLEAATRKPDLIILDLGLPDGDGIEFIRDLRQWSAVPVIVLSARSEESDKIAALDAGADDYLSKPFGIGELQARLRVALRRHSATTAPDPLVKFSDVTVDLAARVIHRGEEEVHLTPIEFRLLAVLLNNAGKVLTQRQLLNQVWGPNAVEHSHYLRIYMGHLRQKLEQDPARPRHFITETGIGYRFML
Sequence of UniProt P23865 (P23865 whole entry): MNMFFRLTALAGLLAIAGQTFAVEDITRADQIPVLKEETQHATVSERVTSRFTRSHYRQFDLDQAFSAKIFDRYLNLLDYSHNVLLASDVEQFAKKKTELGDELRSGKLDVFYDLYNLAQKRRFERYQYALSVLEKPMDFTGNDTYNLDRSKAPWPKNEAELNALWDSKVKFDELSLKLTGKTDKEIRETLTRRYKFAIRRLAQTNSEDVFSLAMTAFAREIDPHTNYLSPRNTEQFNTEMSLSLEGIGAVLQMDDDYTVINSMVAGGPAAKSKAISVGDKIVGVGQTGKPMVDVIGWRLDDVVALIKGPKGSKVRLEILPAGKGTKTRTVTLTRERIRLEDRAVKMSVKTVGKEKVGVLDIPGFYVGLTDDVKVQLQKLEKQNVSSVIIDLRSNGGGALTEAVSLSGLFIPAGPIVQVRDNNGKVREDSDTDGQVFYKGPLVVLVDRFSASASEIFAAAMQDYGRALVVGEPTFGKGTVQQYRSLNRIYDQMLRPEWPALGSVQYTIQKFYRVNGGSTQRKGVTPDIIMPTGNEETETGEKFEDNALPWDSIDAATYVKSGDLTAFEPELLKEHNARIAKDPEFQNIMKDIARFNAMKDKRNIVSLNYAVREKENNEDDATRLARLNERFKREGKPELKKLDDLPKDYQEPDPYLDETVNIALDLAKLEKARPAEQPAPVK
Sequence of UniProt P08660 (P08660 whole entry): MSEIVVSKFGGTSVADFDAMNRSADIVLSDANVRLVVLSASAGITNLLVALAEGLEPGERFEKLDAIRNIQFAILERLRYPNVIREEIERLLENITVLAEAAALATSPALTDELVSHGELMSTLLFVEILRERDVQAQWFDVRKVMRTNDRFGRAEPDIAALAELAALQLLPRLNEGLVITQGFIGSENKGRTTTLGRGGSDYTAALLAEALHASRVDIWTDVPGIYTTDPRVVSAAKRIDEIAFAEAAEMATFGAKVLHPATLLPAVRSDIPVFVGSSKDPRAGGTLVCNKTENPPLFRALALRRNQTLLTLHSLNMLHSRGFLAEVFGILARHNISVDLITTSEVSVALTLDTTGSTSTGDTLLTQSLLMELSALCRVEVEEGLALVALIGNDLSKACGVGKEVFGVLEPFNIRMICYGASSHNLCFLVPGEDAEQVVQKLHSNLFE
Sequence of UniProt P0AG14 (P0AG14 whole entry): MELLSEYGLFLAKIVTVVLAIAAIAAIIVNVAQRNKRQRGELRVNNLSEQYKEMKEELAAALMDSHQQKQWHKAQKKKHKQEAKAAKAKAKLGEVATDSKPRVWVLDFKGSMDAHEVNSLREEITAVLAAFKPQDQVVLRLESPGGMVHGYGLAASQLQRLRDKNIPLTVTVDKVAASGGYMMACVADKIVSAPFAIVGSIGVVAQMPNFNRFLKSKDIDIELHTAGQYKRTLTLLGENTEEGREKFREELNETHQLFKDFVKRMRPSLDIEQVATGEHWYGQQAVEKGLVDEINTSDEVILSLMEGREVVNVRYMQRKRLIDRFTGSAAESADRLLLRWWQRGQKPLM
Sequence of UniProt P03835 (P03835 whole entry): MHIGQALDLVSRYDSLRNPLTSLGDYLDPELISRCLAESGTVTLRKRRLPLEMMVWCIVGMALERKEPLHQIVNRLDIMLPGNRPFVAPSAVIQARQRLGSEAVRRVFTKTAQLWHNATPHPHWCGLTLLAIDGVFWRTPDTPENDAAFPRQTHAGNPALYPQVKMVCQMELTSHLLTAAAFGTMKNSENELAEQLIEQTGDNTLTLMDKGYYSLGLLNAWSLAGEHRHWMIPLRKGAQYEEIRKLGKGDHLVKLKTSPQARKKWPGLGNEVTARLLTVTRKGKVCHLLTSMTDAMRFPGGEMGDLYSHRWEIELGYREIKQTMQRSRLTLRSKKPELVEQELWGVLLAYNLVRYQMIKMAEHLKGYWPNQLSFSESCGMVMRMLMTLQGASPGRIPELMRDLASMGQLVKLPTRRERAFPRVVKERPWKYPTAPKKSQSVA
Sequence of UniProt P76562 (P76562 whole entry): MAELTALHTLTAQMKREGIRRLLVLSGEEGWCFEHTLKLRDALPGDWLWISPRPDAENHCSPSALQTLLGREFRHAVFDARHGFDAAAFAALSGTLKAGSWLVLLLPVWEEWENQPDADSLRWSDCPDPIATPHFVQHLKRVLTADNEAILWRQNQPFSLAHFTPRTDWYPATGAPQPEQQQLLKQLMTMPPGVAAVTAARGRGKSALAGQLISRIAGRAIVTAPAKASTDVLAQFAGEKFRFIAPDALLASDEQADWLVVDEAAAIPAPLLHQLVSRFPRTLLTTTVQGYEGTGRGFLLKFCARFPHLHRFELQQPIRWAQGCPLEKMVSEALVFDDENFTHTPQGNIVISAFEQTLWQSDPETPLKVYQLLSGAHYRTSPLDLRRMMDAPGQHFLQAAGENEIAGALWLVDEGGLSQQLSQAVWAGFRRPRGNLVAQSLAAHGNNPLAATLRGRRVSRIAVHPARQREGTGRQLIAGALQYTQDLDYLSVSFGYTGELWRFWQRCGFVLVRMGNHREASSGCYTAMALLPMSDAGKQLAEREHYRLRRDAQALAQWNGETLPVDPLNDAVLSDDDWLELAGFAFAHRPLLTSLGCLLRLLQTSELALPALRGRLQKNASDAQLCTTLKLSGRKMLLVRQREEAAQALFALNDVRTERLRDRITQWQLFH
Sequence of UniProt P76346 (P76346 whole entry): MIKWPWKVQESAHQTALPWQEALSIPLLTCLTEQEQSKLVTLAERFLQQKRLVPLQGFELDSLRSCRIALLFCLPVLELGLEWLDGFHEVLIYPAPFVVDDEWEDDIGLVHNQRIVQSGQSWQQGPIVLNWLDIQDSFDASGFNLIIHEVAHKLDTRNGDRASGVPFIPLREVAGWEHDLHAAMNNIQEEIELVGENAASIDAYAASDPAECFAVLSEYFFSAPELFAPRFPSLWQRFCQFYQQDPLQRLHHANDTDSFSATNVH
Sequence of UniProt P31475 (P31475 whole entry): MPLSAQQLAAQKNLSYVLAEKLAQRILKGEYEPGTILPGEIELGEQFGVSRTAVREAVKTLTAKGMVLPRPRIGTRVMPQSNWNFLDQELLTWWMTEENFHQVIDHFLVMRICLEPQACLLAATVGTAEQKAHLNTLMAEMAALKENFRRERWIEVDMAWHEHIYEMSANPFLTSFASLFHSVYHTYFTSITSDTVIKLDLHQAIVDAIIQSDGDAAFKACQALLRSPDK
Sequence of UniProt P80668 (P80668 whole entry): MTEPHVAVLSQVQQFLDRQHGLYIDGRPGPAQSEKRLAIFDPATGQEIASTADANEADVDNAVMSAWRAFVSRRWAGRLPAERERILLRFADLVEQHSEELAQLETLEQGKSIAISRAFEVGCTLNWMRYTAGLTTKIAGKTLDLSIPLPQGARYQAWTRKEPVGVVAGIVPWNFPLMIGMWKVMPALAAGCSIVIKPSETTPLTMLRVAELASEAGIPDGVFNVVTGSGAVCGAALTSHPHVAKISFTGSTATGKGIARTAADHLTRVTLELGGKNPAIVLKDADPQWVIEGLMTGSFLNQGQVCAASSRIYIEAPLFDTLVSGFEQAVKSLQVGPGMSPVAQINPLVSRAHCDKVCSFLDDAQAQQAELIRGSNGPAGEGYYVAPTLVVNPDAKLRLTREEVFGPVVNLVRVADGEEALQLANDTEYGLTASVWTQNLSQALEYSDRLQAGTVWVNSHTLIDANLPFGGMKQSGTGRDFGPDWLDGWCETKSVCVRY
Sequence of UniProt P0AC84 (P0AC84 whole entry): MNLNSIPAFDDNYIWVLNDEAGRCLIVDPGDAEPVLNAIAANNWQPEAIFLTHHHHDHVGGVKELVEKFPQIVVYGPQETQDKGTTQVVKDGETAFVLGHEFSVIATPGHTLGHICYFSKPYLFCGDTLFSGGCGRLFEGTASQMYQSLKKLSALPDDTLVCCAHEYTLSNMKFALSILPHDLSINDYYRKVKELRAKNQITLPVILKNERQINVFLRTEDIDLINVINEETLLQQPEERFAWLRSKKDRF
Sequence of UniProt P32173 (P32173 whole entry): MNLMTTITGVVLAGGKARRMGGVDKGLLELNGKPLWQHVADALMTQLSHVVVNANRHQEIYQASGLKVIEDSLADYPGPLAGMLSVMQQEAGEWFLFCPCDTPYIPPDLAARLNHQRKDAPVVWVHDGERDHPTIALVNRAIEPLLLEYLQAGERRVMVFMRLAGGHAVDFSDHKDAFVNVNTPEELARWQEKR

Row | Target | log2 fold change
1 | UniProt P80668 (peptide sequence: TAADHLTR, peptide start residue: 261) | -1.12
2 | UniProt P23865 (peptide sequence: VRLEILPAGK, peptide start residue: 315) | 1.04
3 | UniProt P09152 (peptide sequence: GHEFMLK, peptide start residue: 724) | 0.491
4 | UniProt P32173 (peptide sequence: DAPVVWVHDGERDHPTIALVNR, peptide start residue: 119) | -0.372
5 | UniProt P0AC84 (peptide sequence: QINVFLR, peptide start residue: 212) | 0.46
6 | UniProt P76346 (peptide sequence: LHHANDTDSFSATNVH, peptide start residue: 250) | 0.288
7 | UniProt P36672 (peptide sequence: LRFVLNQPANARPK, peptide start residue: 33) | 0.581
8 | UniProt P06989 (peptide sequence: KSADPETSYTAK, peptide start residue: 126) | -0.912
9 | UniProt P03835 (peptide sequence: DLASMGQLVK, peptide start residue: 402) | -1.3
10 | UniProt P24230 (peptide sequence: TLVAALAALR, peptide start residue: 303) | -1.21
11 | UniProt P39199 (peptide sequence: AWFCGHEFYVDER, peptide start residue: 97) | 1.88
12 | UniProt P24193 (peptide sequence: AVVTSMAETAR, peptide start residue: 111) | -1.88
13 | UniProt P00968 (peptide sequence: AQLGSNSTMKKHGR, peptide start residue: 931) | 0.849
14 | UniProt P28631 (peptide sequence: YLLCQQPQGHK, peptide start residue: 47) | -0.546
15 | UniProt P37769 (peptide sequence: LMANEWAK, peptide start residue: 171) | -0.444
16 | UniProt P0AG14 (peptide sequence: VNNLSEQYK, peptide start residue: 44) | -0.765
17 | UniProt P37773 (peptide sequence: IIAVLEPRSNTMK, peptide start residue: 354) | 1.55
18 | UniProt P0AAT4 (peptide sequence: AHLLKPYLTSR, peptide start residue: 288) | 0.38
19 | UniProt P02916 (peptide sequence: ETTAQPEGER, peptide start residue: 161) | 0.465
20 | UniProt P39310 (peptide sequence: VWHAPDNFR, peptide start residue: 14) | -0.8
21 | UniProt P76268 (peptide sequence: ALQNVDLIR, peptide start residue: 83) | 0.371
22 | UniProt P37197 (peptide sequence: GDENALTAQQK, peptide start residue: 330) | -0.521
23 | UniProt P31475 (peptide sequence: AHLNTLMAEMAALKENFRR, peptide start residue: 132) | 0.66
24 | UniProt P76562 (peptide sequence: EHYRLRR, peptide start residue: 544) | 0.855
25 | UniProt P21866 (peptide sequence: RHSATTAPDPLVK, peptide start residue: 118) | 1.65
26 | UniProt P37005 (peptide sequence: IVDSQAHLEPATR, peptide start residue: 33) | -0.548
27 | UniProt P08660 (peptide sequence: RNQTLLTLHSLNMLHSR, peptide start residue: 306) | -0.461
28 | UniProt P15640 (peptide sequence: TSEWDER, peptide start residue: 323) | -1.28
29 | UniProt P08400 (peptide sequence: FSFVIPER, peptide start residue: 417) | 2.08
